Records with an inconclusive call do not appear. Activity calls are given as the source filed them. Calls follow the shape of the dose curve; as a rule, active = well fitted inhibition curve with a large enough effect; inconclusive = small, poorly fitted or top-dose-only effect; inactive = flat fitted curve, though single readings scatter.

What all share (test): qHTS profiling for inhibitors of Plasmodium falciparum proliferation (AID 504749); also: nearly all actives have a fitted effect of over 60% in size
What all share (conditions): P. falciparum in erythrocytes, SYBR Green DNA, 72 h; series mostly up to 28.7 µM
In general terms: In qHTS, concentration-response curves come from the screen itself.

One test deals with DIV30. The method in brief:
(§1)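 Three-day growth assay of blood-stage parasites in erythrocytes (0.3% parasitemia, 2.5% hematocrit) at 37 C, 5% CO2, quantified by SYBR Green DNA staining after overnight detergent lysis.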

Another test has as its system ECU. The method in brief:
as §1

For the next test, the system named is FAB9. The method in brief:
as §1

A further test deals with HB3. The method in brief:
as §1

In another test the test system is ICS. The method in brief:
as §1

For another test, the system named is N140. The method in brief:
as §1

Another test concerns P94_40. The method in brief: as §1
A further test deals with PAD. The method in brief: as §1
The subject of a further test is PC15. The method in brief:
as §1

The subject of another test is PC26. The method in brief:
as §1

The subject of another test is PC49. The method in brief:
as §1

The next test concerns SC27B. In short, it runs like this: as §1
The subject of another test is TAB109. The method in brief: as §1
Another test deals with TAB113. The method in brief:
as §1

The subject of another test is DIV14. The method in brief: as §1
A further test has as its system Dd2. The method in brief: as §1
The subject of another test is GB4. The method in brief:
as §1

The next test has as its system JCK. In short, it runs like this: as §1
In another test the test system is P93_24. The method in brief:
as §1

The next test deals with DIV17. In short, it runs like this:
as §1
Potency is read from the fitted curve at half-maximal effect.

With `CC(=O)c1ccc2c(c1)N(CCCN(C)C)c1ccccc1S2`, the Potency result in the test on DIV30, in the test with ECU, in the test on FAB9, in the test on HB3, in the test on ICS and in the test on N140 was “inactive” each time. Moreover, the Potency entry in the test on P94_40, in the test on PAD, in the test with PC15, in the test with PC26, in the test with PC49 and with SC27B was “inactive” throughout. In addition, the Potency result in the test with TAB109 and in the test with TAB113 was “inactive” throughout.

On to `COC(=O)C1=C(C)NC(C)=C(C(=O)OC)C1c1ccccc1[N+](=O)[O-]`, for which the Potency result in the test on DIV14, in the test on DIV30, in the test on Dd2, in the test with ECU, in the test on FAB9 and in the test on GB4 was “inactive” in each case. For the same compound, the Potency result in the test with HB3, in the test on JCK, in the test with N140, in the test with P93_24, in the test with P94_40 and in the test on PAD was “inactive” in each case. Moreover, the Potency entry with PC15, with PC26, in the test with PC49, in the test with SC27B, with TAB109 and with TAB113 was “inactive” in each case.

As for `CSc1ccc2c(c1)C(N1CCN(C)CC1)Cc1ccccc1S2` (centres undefined), the Potency is 10.7 µM (active) in the test on DIV14; 15.1 µM (active) with DIV17; 13.5 µM (active) with GB4; 8.91 µM (active) in the test with ICS; 11.2 µM (active) in the test with P93_24. Further, the Potency entry in the test on FAB9, in the test with HB3, in the test with JCK, with PC15 and in the test on PC49 was “inactive” each time.

Regarding `CN1CCN(C2Cc3ccccc3Sc3ccc(Cl)cc32)CC1` (centres undefined), the Potency entry with FAB9, with HB3, in the test with JCK, with N140, in the test on P94_40 and with PC15 was “inactive” throughout. Further, in the test with ICS, the Potency is 12.6 µM (active).

Turning to `OCc1cc(C(O)CNCCCCCCOCCCCc2ccccc2)ccc1O` (centres undefined), the Potency entry in the test with Dd2, in the test on ECU, in the test on FAB9, with HB3, with JCK and in the test with N140 was “inactive” in each case. The Potency result with P94_40, in the test on PAD, in the test on PC49, in the test with SC27B and in the test with TAB113 was “inactive” each time. Moreover, the Potency with GB4 was 9.53 µM (active).

Take `CNCCCC1c2ccccc2C=Cc2ccccc21`: the Potency in the test with DIV17 was 2.56 µM (active). For the same compound, the Potency entry in the test on ECU, in the test on FAB9, in the test on HB3, in the test with JCK, in the test with N140 and in the test on PAD was “inactive” each time. For the same compound, the Potency entry with PC49, in the test with SC27B, with TAB109 and in the test with TAB113 was “inactive” each time.

On to `O=C(O)c1ccccn1`, for which the Potency entry in the test with DIV17, with DIV30, with Dd2, in the test on ECU, with FAB9 and with GB4 was “inactive” throughout. Also, the Potency entry in the test with HB3, in the test on ICS, with JCK, with N140, in the test on P93_24 and in the test with P94_40 was “inactive” throughout. The Potency entry in the test on PAD, in the test with PC15, with PC26, with PC49, with SC27B and in the test on TAB109 was “inactive” in each case. Also, the Potency entry in the test on TAB113 was “inactive”.

Turning to `CCOC(CN1CCN(CC(C)C(=O)c2ccccc2)CC1)c1ccccc1` (centres undefined), the Potency entry in the test with DIV30, in the test on ECU, in the test on FAB9, in the test on HB3, in the test with JCK and in the test on N140 was “inactive” throughout. Further, the Potency entry in the test on PAD, with PC15, in the test on PC49 and with SC27B was “inactive” in each case.

With `CN1CCCCC1CCN1c2ccccc2Sc2ccc(S(C)=O)cc21` (centres undefined), the Potency in the test on DIV14 was 7.57 µM (active); with DIV17 it was 12 µM (active); in the test on ICS it was 5.01 µM (active). Further, the Potency entry with ECU, in the test on FAB9, in the test on HB3, in the test on JCK, in the test on PAD and with PC49 was “inactive” each time. The Potency entry in the test on TAB113 is “inactive”.

For the compound `COCCOC(=O)C1=C(C)NC(C)=C(C(=O)OC/C=C/c2ccccc2)C1c1cccc([N+](=O)[O-])c1` (centres undefined), the Potency in the test on DIV14 was 13.5 µM (active); with DIV17, 8.49 µM (active); with Dd2, 12.6 µM (active); in the test on ECU, 10 µM (active); in the test with HB3 it was 11.2 µM (active); in the test on ICS, 11.2 µM (active). For the same compound, the Potency with N140 is 8.91 µM (active); in the test with P93_24, 11.2 µM (active); in the test with PAD, 8.91 µM (active); with SC27B, 10 µM (active). For the same compound, the Potency result in the test on FAB9, in the test with JCK and in the test on PC49 was “inactive” each time.

For the origin of these results see PubChem BioAssay (NCATS).
